Data published in PubChem BioAssay (EPA / NIEHS).
The source made the active and inactive calls. The calls were made as follows: active = hit-call score of the fitted dose curve at least 0.9, where 1 is the maximum; inactive = score below 0.9.

What was measured:
Details in all cases: mRNA level, 48 h; actives raise or lower the signal
[1] = read-out: Tumor necrosis factor receptor superfamily member 6 (Homo sapiens) (UniProt P25445); experiment: LTEA_HepaRG_FAS: Life Technologies and Expression Analysis (LTEA) Assay for Fas cell surface death receptor (FAS) using HepaRG (AID 2283447)
Procedure, shortened: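 Differentiated HepaRG cells in serum-free induction medium were exposed 48 h to 8 half-log concentrations up to 100 uM in 0.5% DMSO, in duplicate. FAS mRNA was measured by qRT-PCR normalised to ACTB, GAPDH and POLR2A; bidirectional fit versus DMSO.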

[2] = read-out: Fatty acid synthase (Homo sapiens) (UniProt P49327); experiment: LTEA_HepaRG_FASN: Life Technologies and Expression Analysis (LTEA) Assay for Fatty Acid Synthase (FASN) using HepaRG (AID 2283448)
Procedure, shortened: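 Differentiated human HepaRG cells were exposed for 48 h in serum-free induction medium to eight half-log concentrations up to 100 uM in 0.5% DMSO, in duplicate. FASN mRNA was quantified by TaqMan qRT-PCR, normalized to ACTB/GAPDH/POLR2A, and fitted bidirectionally against DMSO.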

[3] = read-out: Cyclin D2 (CCND2), CCND2 (gene 894); experiment: LTEA_HepaRG_CCND2: Life Technologies and Expression Analysis (LTEA) Assay for Cyclin D2 (CCND2) using HepaRG (AID 2283449);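 also: CCND2 transcript measured by TaqMan qRT-PCR and normalised to three housekeeping genes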
Procedure, shortened: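 Chemicals in 0.5% DMSO, eight half-log concentrations from 100 uM top, were applied in duplicate for 48 h to human HepaRG cells in serum-free induction medium. CCND2 mRNA by TaqMan qRT-PCR, normalised to ACTB/GAPDH/POLR2A; bidirectional fit versus DMSO.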

[4] = read-out: Cyclin Dependent Kinase Inhibitor 1A (CDKN1A), CDKN1A (gene 1026); experiment: LTEA_HepaRG_CDKN1A: Life Technologies and Expression Analysis (LTEA) Assay for Cyclin Dependent Kinase Inhibitor 1A (CDKN1A) using HepaRG (AID 2283450)
Procedure, shortened: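 Read-out is CDKN1A mRNA by TaqMan qRT-PCR, normalized to three housekeeping genes and fitted in both directions against the DMSO baseline. Human HepaRG cells were treated 48 h with test chemicals up to 100 uM in half-log steps, 0.5% DMSO.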

[5] = read-out: Cyclin D1 (CCND1), CCND1 (gene 595); experiment: LTEA_HepaRG_CCND1: Life Technologies and Expression Analysis (LTEA) Assay for Cyclin D1 (CCND1) using HepaRG (AID 2283451)
Procedure, shortened: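 HepaRG plated 48 h, medium switched to serum-free induction medium, chemicals added in duplicate (top 100 uM, half-log steps, 0.5% DMSO) for 48 h, cells lysed, RNA measured by TaqMan qRT-PCR.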

[6] = read-out: catalase (CAT), CAT (gene 847); experiment: LTEA_HepaRG_CAT: Life Technologies and Expression Analysis (LTEA) Assay for catalase (CAT) using HepaRG (AID 2283452)
Procedure, shortened: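 HepaRG cells in serum-free induction medium, 0.5% DMSO vehicle, exposed 48 h in duplicate over 8 half-log concentrations from 100 uM. CAT mRNA measured by qRT-PCR, normalized to ACTB, GAPDH, POLR2A; bidirectional fit versus DMSO.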

[7] = read-out: flavin-containing dimethylaniline monooxygenases 3 (FMO3), FMO3 (gene 2328); experiment: LTEA_HepaRG_FMO3: Life Technologies and Expression Analysis (LTEA) Assay for flavin-containing dimethylaniline monooxygenases 3 (FMO3) using HepaRG (AID 2283453)
Procedure, shortened: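 HepaRG, 48 h exposure, 8-pt half-log series from 100 uM, 0.5% DMSO vehicle, duplicates; FMO3 transcript by Fluidigm TaqMan qRT-PCR, housekeeping-normalized; gain/loss fit vs DMSO.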

[8] = read-out: Cytochrome P450 (CYP1A1), CYP1A1 (gene 1543); experiment: LTEA_HepaRG_CYP1A1: Life Technologies and Expression Analysis (LTEA) Assay for Cytochrome P450 (CYP1A1) using HepaRG (AID 2283454)
Procedure, shortened: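 HepaRG, 48 h post-plating switched to serum-free induction medium; 8-pt conc-response (top 100 uM, half-log, 0.5% DMSO), duplicates, 48 h. Lysis in RLT, TaqMan qRT-PCR for CYP1A1; gain or loss vs DMSO.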

[9] = read-out: CFLAR gene, CFLAR (gene 8837); experiment: LTEA_HepaRG_CFLAR: Life Technologies and Expression Analysis (LTEA) Assay for CFLAR gene using HepaRG (AID 2283455)
Procedure, shortened: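 Differentiated HepaRG cells in serum-free induction medium were exposed 48 h in duplicate to eight half-log concentrations up to 100 uM in 0.5% DMSO; mRNA measured by TaqMan qRT-PCR, normalized to ACTB, GAPDH, POLR2A; bidirectional fitting versus DMSO.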

[10] = read-out: Forkhead box O1 (FOXO1), FOXO1 (gene 2308); experiment: LTEA_HepaRG_FOXO1: Life Technologies and Expression Analysis (LTEA) Assay for Forkhead box O1 (FOXO1) using HepaRG (AID 2283456)
Procedure, shortened: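 Differentiated HepaRG cells, in serum-free induction medium with 0.5% DMSO, exposed 48 h in duplicate to 8-point half-log series from 100 uM. FOXO1 mRNA measured by TaqMan qRT-PCR, normalized to ACTB, GAPDH, POLR2A; bidirectional fit versus DMSO.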

[11] = read-out: growth arrest and DNA damage 45 (GADD45A), GADD45A (gene 1647); experiment: LTEA_HepaRG_GADD45A: Life Technologies and Expression Analysis (LTEA) Assay for growth arrest and DNA damage 45 (GADD45A) using HepaRG (AID 2283458)
Procedure, shortened: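 Differentiated HepaRG cells were exposed in duplicate for 48 h in serum-free induction medium to 8-point half-log concentrations up to 100 uM in 0.5% DMSO. GADD45A mRNA was measured by TaqMan qRT-PCR, normalized to ACTB, GAPDH and POLR2A, with bidirectional fitting versus DMSO.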

[12] = read-out: Forkhead box O3 (FOXO3), FOXO3 (gene 2309); experiment: LTEA_HepaRG_FOXO3: Life Technologies and Expression Analysis (LTEA) Assay for Forkhead box O3 (FOXO3) using HepaRG (AID 2283459)
Procedure, shortened: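 Differentiated human HepaRG cells, 48 h post-plating, exposed in duplicate for 48 h in serum-free induction medium; 8-point half-log series from 100 uM in 0.5% DMSO. FOXO3 mRNA by TaqMan qRT-PCR, normalized to ACTB/GAPDH/POLR2A; bidirectional fit versus DMSO.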

[13] = read-out: ABC Transporter (ABCB1), ABCB1 (gene 5243); experiment: LTEA_HepaRG_ABCB1: Life Technologies and Expression Analysis (LTEA) Assay for ABC Transporter (ABCB1) using HepaRG (AID 2283460)
Procedure, shortened: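 HepaRG cells exposed in duplicate for 48 h in serum-free induction medium to eight half-log concentrations up to 100 uM in 0.5% DMSO. ABCB1 mRNA quantified by qRT-PCR, normalised to ACTB, GAPDH and POLR2A; fitted bidirectionally versus DMSO.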

[14] = read-out: growth arrest and DNA damage 45 (GADD45B), GADD45B (gene 4616); experiment: LTEA_HepaRG_GADD45B: Life Technologies and Expression Analysis (LTEA) Assay for growth arrest and DNA damage 45 (GADD45B) using HepaRG (AID 2283461)
Procedure, shortened: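 HepaRG, ~100,000 cells/well, 48 h plating; serum-free induction medium; cpd 100 uM top, half-log x8, 0.5% DMSO, duplicate, 48 h; lysis in RLT, RNA isolation, qRT-PCR; norm ACTB/GAPDH/POLR2A; bidirectional fit vs DMSO.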

[15] = read-out: ABC Transporter (ABCC3), ABCC3 (gene 8714); experiment: LTEA_HepaRG_ABCC3: Life Technologies and Expression Analysis (LTEA) Assay for ABC Transporter (ABCC3) using HepaRG (AID 2283462)
Procedure, shortened: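 Human HepaRG, 48 h dosing, 8-pt half-log series from 100 uM, 0.5% DMSO vehicle, duplicates. ABCC3 mRNA by TaqMan qRT-PCR, housekeeping-normalized; bidirectional curve fit vs DMSO.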

[16] = read-out: ABC Transporter (ABCB11), ABCB11 (gene 8647); experiment: LTEA_HepaRG_ABCB11: Life Technologies and Expression Analysis (LTEA) Assay for ABC Transporter (ABCB11) using HepaRG (AID 2283463)
Procedure, shortened: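 Differentiated human HepaRG cells in serum-free induction medium, dosed in duplicate for 48 h. Eight-point half-log series from 100 uM in 0.5% DMSO; ABCB11 mRNA by qRT-PCR, normalized to ACTB, GAPDH, POLR2A, fitted bidirectionally versus DMSO.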

[17] = read-out: ABC Transporter (ABCC2), ABCC2 (gene 1244); experiment: LTEA_HepaRG_ABCC2: Life Technologies and Expression Analysis (LTEA) Assay for ABC Transporter (ABCC2) using HepaRG (AID 2283464)
Procedure, shortened: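 HepaRG, 48 h post-plating; serum-free induction medium; cpd 8-pt, 100 uM top, half-log, 0.5% DMSO, duplicate, 48 h. Readout: ABCC2 mRNA by qRT-PCR, norm. ACTB/GAPDH/POLR2A. Bidirectional fit vs DMSO baseline.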

Sequence of Fatty acid synthase (Homo sapiens) (P49327 whole entry, looked up): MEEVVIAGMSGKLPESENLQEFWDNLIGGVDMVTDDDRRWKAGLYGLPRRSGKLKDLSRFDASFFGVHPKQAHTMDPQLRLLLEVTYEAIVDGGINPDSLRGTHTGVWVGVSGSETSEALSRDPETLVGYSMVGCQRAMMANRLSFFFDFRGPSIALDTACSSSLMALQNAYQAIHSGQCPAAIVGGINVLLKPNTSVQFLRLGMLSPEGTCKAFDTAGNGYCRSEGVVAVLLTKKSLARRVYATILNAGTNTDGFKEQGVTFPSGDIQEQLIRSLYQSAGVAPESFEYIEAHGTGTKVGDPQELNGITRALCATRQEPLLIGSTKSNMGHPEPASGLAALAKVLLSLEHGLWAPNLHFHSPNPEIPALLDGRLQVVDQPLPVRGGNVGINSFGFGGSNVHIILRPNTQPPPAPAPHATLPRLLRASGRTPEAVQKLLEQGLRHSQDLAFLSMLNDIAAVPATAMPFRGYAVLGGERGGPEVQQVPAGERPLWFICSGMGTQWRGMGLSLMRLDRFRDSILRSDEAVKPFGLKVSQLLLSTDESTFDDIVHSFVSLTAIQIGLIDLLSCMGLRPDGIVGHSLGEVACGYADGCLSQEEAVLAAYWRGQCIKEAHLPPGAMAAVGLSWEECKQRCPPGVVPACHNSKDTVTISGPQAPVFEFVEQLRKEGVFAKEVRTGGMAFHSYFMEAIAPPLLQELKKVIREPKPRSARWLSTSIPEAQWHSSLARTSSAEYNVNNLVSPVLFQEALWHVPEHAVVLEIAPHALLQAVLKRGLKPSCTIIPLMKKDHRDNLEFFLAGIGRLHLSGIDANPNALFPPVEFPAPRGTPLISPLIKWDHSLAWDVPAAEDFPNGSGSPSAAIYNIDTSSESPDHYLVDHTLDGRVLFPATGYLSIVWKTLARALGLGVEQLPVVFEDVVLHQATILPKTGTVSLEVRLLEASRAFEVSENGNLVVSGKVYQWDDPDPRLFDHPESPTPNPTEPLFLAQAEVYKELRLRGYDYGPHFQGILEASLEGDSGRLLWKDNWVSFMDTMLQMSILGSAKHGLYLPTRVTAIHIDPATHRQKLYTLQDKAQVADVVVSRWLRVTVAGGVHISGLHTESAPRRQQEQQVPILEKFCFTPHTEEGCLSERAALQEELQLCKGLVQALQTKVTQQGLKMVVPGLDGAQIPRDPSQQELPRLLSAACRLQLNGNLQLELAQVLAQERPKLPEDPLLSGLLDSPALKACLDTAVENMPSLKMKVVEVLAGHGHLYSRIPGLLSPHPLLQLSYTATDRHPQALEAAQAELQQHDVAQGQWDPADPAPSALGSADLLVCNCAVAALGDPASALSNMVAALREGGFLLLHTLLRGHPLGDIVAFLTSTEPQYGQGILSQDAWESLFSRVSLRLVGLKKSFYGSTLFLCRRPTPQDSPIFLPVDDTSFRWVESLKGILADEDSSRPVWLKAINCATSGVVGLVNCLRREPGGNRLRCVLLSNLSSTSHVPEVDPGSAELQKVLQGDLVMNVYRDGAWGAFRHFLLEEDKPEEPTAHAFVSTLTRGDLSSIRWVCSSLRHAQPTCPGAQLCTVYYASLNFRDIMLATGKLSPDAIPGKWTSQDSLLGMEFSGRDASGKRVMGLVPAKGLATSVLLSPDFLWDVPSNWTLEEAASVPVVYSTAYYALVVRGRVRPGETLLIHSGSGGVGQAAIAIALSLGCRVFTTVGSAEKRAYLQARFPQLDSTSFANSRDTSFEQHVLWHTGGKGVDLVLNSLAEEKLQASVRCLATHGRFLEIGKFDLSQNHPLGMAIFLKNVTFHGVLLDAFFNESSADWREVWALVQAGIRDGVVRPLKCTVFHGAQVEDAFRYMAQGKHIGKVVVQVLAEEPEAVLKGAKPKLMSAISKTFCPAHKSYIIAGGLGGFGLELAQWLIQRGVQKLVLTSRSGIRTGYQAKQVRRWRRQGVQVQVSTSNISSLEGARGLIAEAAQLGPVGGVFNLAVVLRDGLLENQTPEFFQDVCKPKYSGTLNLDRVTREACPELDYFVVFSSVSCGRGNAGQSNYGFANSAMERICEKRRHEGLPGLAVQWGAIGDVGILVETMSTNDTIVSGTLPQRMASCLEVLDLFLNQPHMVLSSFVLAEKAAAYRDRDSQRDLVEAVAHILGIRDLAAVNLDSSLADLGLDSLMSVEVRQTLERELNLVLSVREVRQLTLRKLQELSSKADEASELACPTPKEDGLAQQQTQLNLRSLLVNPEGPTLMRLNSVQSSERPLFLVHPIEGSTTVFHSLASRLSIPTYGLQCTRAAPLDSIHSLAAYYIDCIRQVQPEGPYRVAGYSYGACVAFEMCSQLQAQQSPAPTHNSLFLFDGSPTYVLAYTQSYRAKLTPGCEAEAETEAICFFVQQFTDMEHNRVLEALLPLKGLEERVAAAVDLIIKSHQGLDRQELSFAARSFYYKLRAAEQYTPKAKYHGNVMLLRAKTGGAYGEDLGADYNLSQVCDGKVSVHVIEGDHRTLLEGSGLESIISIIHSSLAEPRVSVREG

Structure (SMILES)	outcome [1]	outcome [2]	outcome [3]	outcome [4]	outcome [5]	outcome [6]	outcome [7]	outcome [8]	outcome [9]	outcome [10]	outcome [11]	outcome [12]	outcome [13]	outcome [14]	outcome [15]	outcome [16]	outcome [17]	AC50 [8]	AC50 [16]
OC(Cn1cncn1)(Cn1cncn1)c1ccc(F)cc1F	inactive	inactive	inactive	inactive	inactive	inactive	inactive	inactive	inactive	inactive	inactive	inactive	inactive	inactive	inactive	inactive	inactive	–	–
c1ccc2cc3ccccc3cc2c1	inactive	inactive	inactive	inactive	inactive	inactive	inactive	–	inactive	inactive	inactive	inactive	inactive	inactive	inactive	–	inactive	10.5 µM (active)	71.7 µM (active)
COS(C)(=O)=O	inactive	inactive	inactive	inactive	inactive	inactive	inactive	inactive	inactive	inactive	inactive	inactive	inactive	inactive	inactive	inactive	inactive	–	–
COCc1nnc(-c2ccc[n+]([O-])c2)n1-c1c(Cl)c(Cl)cc2[nH]c(=O)c(=O)[nH]c12	inactive	inactive	inactive	inactive	inactive	inactive	inactive	–	inactive	inactive	inactive	inactive	inactive	inactive	inactive	inactive	inactive	50 µM (active)	–
CCCCCCCCCCCCCCCCOS(=O)(=O)O	inactive	inactive	inactive	inactive	inactive	inactive	inactive	–	inactive	inactive	inactive	inactive	inactive	inactive	inactive	–	inactive	14.9 µM (active)	41.1 µM (active)
NC(=O)N(O)[C@@H]1COc2cc(OCc3ccccc3)ccc21	inactive	inactive	inactive	inactive	inactive	inactive	inactive	–	inactive	inactive	inactive	inactive	inactive	inactive	inactive	inactive	inactive	40.2 µM (active)	–
CCCCCCCCCC	inactive	inactive	inactive	inactive	inactive	inactive	inactive	–	inactive	inactive	inactive	inactive	inactive	inactive	inactive	inactive	inactive	50 µM (active)	–
